Screening data (PubChem BioAssay)
An excerpt weighted towards active compounds, which were near 21% of everything screened.
RORgamma inh – qHTS for inhibitors of ROR gamma transcriptional activity | Nuclear receptor ROR-gamma (Mus musculus), P51450 | Drosophila S2 Gal4-RORgamma UAS-luciferase reporter, 20 h | Potency, µM (titrated, usually from 53.6 µM), for inactives: top-dose activity change, negative = inhibition, hits mostly inhibitors | 5.4% of 310,000 active | AID 2551, 2010; also: potency is read from the fitted curve at half-maximal effect; nearly all actives have a fitted effect of over 60% in size
Target sequence (P51450 whole entry, looked up, the tested form may be a part): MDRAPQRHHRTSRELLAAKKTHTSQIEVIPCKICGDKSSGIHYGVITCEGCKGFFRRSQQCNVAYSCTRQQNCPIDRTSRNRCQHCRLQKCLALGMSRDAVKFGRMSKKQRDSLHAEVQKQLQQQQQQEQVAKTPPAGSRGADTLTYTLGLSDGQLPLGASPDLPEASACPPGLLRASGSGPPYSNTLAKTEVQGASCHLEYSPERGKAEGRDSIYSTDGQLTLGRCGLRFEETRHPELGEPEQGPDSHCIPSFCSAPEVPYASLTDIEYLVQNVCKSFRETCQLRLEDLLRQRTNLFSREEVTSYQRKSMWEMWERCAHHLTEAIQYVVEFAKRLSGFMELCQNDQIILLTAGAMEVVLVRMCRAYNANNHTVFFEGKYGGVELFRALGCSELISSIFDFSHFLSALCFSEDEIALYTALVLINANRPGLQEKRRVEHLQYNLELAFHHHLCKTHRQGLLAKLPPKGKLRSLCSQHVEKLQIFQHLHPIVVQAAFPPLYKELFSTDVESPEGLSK
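Drosophila S2 cells stably expressing Gal4-DBD/mouse RORγ fusion under metallothionein promoter plus UAS-luciferase; compound 1 h, then 700 uM CuSO4 induction for 20 h at ambient temperature; inhibition read as reduced luminescence.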
IL1B secr inh – qHTS for Inhibitors of Inflammasome Signaling: IL-1-beta AlphaLISA Primary Screen; THP-1 LPS/ATP IL-1B secretion, AlphaLISA, 16 h; hits give low values; activity change, % at 57.5 µM; 4.7% of 360,000 active; AID 743279, 2014; in the data active = activity change below about -50%; inconclusive = mostly about -30% to -49%
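Secreted IL-1B measured by AlphaLISA bead assay after 16 h compound exposure of THP-1 cells; compounds (final up to 57.5 uM) added 1 h before LPS (250 ng/mL) and ATP (1.25 mM) stimulation; lower signal means less secretion.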
TDP1 cell CPT – qHTS for Inhibitors of human tyrosyl-DNA phosphodiesterase 1 (TDP1): qHTS in cells in presence of CPT. chicken DT40 Tdp1-/-;hTDP1 cells + 20 nM CPT, ATP luminescence, 48 h. AID 686979, 2013. 12% of 420,000 active. Potency, µM (series often up to 46.2 µM), without a hit: top-dose activity change, negative = growth inhibition, most hits filed as inhibitors; also: potency is read from the fitted curve at half-maximal effect; nearly all actives have a fitted effect of over 55% in size
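Chicken DT40 Tdp1-/- cells complemented with human TDP1, 400 cells/well, exposed to compounds plus 20 nM camptothecin for at least 48 h at 37 C; viability read as ATP content by CellTiter-Glo luminescence.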
DT40 TDP1 no CPT – qHTS for Inhibitors of human tyrosyl-DNA phosphodiesterase 1 (TDP1): qHTS in cells in absence of CPT | 15% of 420,000 active | Potency, µM (doses to about 46.2 µM), for the others: top-dose activity change, negative = growth inhibition, usual class: inhibitors | DT40 Tdp1-/- hTDP1 cells, no CPT, ATP luminescence, 48 h; also: potency is read from the fitted curve at half-maximal effect; nearly all actives have a fitted effect of over 55% in size
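Compound effects on proliferation are scored in DT40 Tdp1-/-;hTDP1 cells in the absence of CPT. ATP levels (CellTiter-Glo luminescence) are recorded after a ≥48 hr, 37 °C incubation.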
Gal4-VP16 FLuc – VP16 counterscreen qHTS for inhibitors of ROR gamma transcriptional activity; Potency, µM (highest dose often 53.6 µM), for inactives: at the top dose activity, negative = inhibition, most hits filed as inhibitors; Drosophila S2 Gal4-VP16 UAS-luciferase, luminescence, 20 h; 3.5% of 310,000 active;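 also: Gal4-VP16 expression switched on by copper sulfate through the metallothionein promoter; potency is read from the fitted curve at half-maximal effect; nearly all actives have a fitted effect of over 50% in size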
ELG1 repair inh – qHTS screen for small molecules that inhibit ELG1-dependent DNA repair in human embryonic kidney (HEK293T) cells expressing luciferase-tagged ELG1; HEK293T ELG1-luciferase reporter, luminescence, 16 h; DNA damage induced by 5-fluorouridine; Potency, µM (titrated, usually from 46.1 µM), for inactives: at the top dose activity change, negative = inhibition, actives largely listed as inhibitors; 2.3% of 330,000 active; AID 504467, 2011; also: potency is read from the fitted curve at half-maximal effect; nearly all actives have a fitted effect of over 55% in size
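In this reporter screen, reduction of luminescence relative to DMSO vehicle indicated activity. Compounds and 5-fluorouridine were added together to 2,000 cells per well, incubated for 16 hr at 37 °C, then developed with ONE-Glo.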
* hit, by the source's call; ? = inconclusive; . = not tested or not shown; [ ] = dose if it differs, or a comment. Unless noted, calls follow the shape of the dose curve; as a rule, active = well fitted curve in the direction sought with a large enough effect; inconclusive = small, poorly fitted or top-dose-only effect, or another doubt; inactive = no such curve, though single readings can be large; an effect the other way counts as inactive or inconclusive. % is scaled to controls: 0 for no effect and ±100 for the full control effect.

SMILES	RORgamma inh	IL1B secr inh	TDP1 cell CPT	DT40 TDP1 no CPT	Gal4-VP16 FLuc	ELG1 repair inh
CCc1nnc(NC(=O)c2ccc(S(=O)(=O)N(CC(C)C)CC(C)C)cc2)o1	0.32µM*	56	21µM*	18µM*	0.35µM*	?
COc1cc(CN2CCCC(C(=O)c3ccc(C(C)(C)C)cc3)C2)cc(OC)c1O (stereo unspecified)	15%	-79*	?	?	-3%	-8%
Cc1onc(-c2ccccc2Cl)c1C(=O)O/N=C(\N)c1ccccc1	14µM*	-75*	?	?	6.3µM*	-3%
Cc1ccc(C(=O)N/C(=C/c2ccc(-c3ccc([N+](=O)[O-])cc3)o2)C(=O)NCCCN(C)C)cc1	.	.	21µM*	21µM*	.	.
CCc1noc(C)c1C(=O)OCC(=O)Nc1ccc(F)cc1Cl	.	-26	3%	?	.	?
CC1CCN(S(=O)(=O)c2cn(CC(=O)N3CCN(c4cccc(C(F)(F)F)c4)CC3)cn2)CC1	?	0	15µM*	?	-2%	?
CCCS(=O)(=O)N1CCN(Cc2c[nH]c3ccccc23)CC1	-11%	17	?	?	-23%	0%
c1ccc(-c2csc3ncnc(N4CCN(Cc5ccc6c(c5)OCO6)CC4)c23)cc1	9%	10	16µM*	7.3µM*	-2%	?
COC(=O)[C@]12CCCCC=C1N(CCC1=CCCCC1)C(=O)[C@H](CC(=O)NCCCCc1ccccc1)C2	.	?	?	18µM*	.	.
Cc1ccc(O)c(N=Cc2sc3ccccc3c2Cl)c1	?	13	?	?	?	?
CNS(=O)(=O)c1cccc(C(=O)NNC(=O)c2ccc(COc3ccccc3)cc2)c1	32%	-10	6%	?	-2%	-25%
OCCC1CN(Cc2cn[nH]c2C2CCCCC2)CCN1C1CCCCC1 (stereo unspecified)	-5%	2	-1%	-2%	9%	4%
CCOC(=O)c1cc(CC)sc1NC(=O)COc1ccccc1C	.	.	8%	2%	.	.
CCOCCCNC(=O)C(c1ccccc1)N(Cc1cccs1)C(=O)c1ccccc1O (stereo unspecified)	27%	0	-12%	?	0%	4%
O=C(O)CCn1nc(-c2ccc(F)cc2)cc(Cc2ccccc2)c1=O	-1%	11	1%	-16%	5%	-5%
O=C(CC12CC3CC(CC(C3)C1)C2)NC(=S)NCc1ccco1	3.5µM*	102	?	?	?	?
FC(F)(F)c1ccccc1Cc1c(-c2cccc(Cl)c2)nc2ccc(Cl)cn12	.	23	?	?	.	.
C/C=C(/C)C(=O)OC1c2c(ccc3ccc(=O)oc23)OC(C)(C)C1OC(=O)/C(C)=C\C (stereo unspecified)	?	-10	?	?	5%	?
CO	5%	.	5%	-3%	-8%	.
Cc1cc(C)c(NC(=S)N(CCN2CCCCC2)Cc2ccco2)c(C)c1	10µM*	-3	?	16µM*	-8%[10 µM]	-11%
CC/C(=N\NC(=O)c1cc(C)oc1C)c1ccc(OC(F)F)cc1	.	18	?	?	.	.
CCOCCn1ccc2c(OCC(=O)Nc3ccccc3F)cccc2c1=O	.	-3	?	?	.	?
CCCn1nc(C(=O)NNC(=O)c2ccc(C)c(C)c2)c2ccccc2c1=O	.	5	-4%	-7%	.	?
FC(F)(F)c1cccc(-c2nnc(-c3ccccc3)c(N3CCOCC3)n2)c1	11%	-26	18µM*	16µM*	1%	?
O=C(NCC(c1ccco1)N1CCN(c2ccccc2)CC1)C1CCCCC1 (stereo unspecified)	.	-7	?	23µM*	.	.
SMILES	RORgamma inh	IL1B secr inh	TDP1 cell CPT	DT40 TDP1 no CPT	Gal4-VP16 FLuc	ELG1 repair inh
CCOC(=O)C(=C1Nc2ccccc2N1)n1c(-c2ccco2)nc2ccccc21	.	3	7.3µM*	?	.	.
COc1ccc(-c2cc(C(F)(F)F)n3nc(C(=O)Nc4cc(C(F)(F)F)ccc4Cl)cc3n2)cc1OC	.	.	15%	?	.	.
COc1ccc(C(=O)CC(=O)C(=O)Nc2ccc(C)c(C)c2)cc1	13µM*	3	21µM*	21µM*	?	-24%
O=C(/C=C/c1ccco1)Oc1cccc2cccnc12	1.4µM*	-94*	?	?	4.5µM*	?
COc1cc(/C=C/C(=O)OCC(=O)Nc2ccc3c(c2)OCO3)ccc1O	.	6	?	-26%	.	?
O=c1c2c(nc3cc(-c4ccc(Br)cc4)[nH]n13)CCCC2	-6%	-61*	?	?	-11%	-13%
CCCCn1c(N)c(N(CC(C)C)C(=O)c2cc(S(=O)(=O)N3CCOCC3)ccc2Cl)c(=O)[nH]c1=O	.	4	-7%	-14%	.	26%
COc1ccc(C(=O)NNC(=O)C2CCCN(C3CC(=O)N(c4ccccc4)C3=O)C2)cc1 (stereo unspecified)	-4%	7	0%	1%	1%	18%
COc1ccc(NC(=O)C[C@H]2C(=O)N(C3CCCCC3)C[C@@H]2C)cc1	.	1	-14%	-9%	.	.
Cc1noc(-c2ccccc2OCC(=O)Nc2cccc([N+](=O)[O-])c2)n1	.	.	?	-29%	.	.
COc1cc(/C=N/N=C2/NC(=O)C(Cc3ccc(F)cc3)S2)ccc1O (stereo unspecified)	13µM*	7	-20%	?	?	?
Cc1nc(/N=C(\N)N(C)C)[nH]c(=O)c1C	-6%	-17	6%	2%	-5%	-1%
CC(C)(C)N(CC#CCC1(O)c2ccccc2-c2ccccc21)CCO	-1%	25	14%	-21%	-1%	?
CCOC(=O)C1CCNC(=O)C1=O (stereo unspecified)	.	20	8%	13%	.	.
O=C(Nc1ccc(-c2cc(C(F)(F)F)nn2-c2ccccc2)cc1)c1cccc(F)c1	.	.	?	5.2µM*	.	.
Cc1ccc(NC(=O)Cn2c(O)c(N=NS(=O)(=O)c3ccc(C)cc3)c3ccccc32)cc1	?	-5	?	15µM*	0%	3%
COc1ccc(C)cc1NC(=O)CN1C(=O)CCc2cc(S(=O)(=O)N3CCOCC3)ccc21	.	.	3%	-4%	.	.
Cc1c(Cl)cccc1NC(=O)CSc1ncnc2c1cnn2CCO	-10%	-16	5%	-1%	-2%	?
COc1ccc(CNC(=O)Cc2coc3ccc(C)cc23)cc1	.	.	-5%	-20%	.	.
Cc1cc2nc(CO)[nH]c2cc1C	-17%	0	0%	4%	19%	22%
